Reference: PubChem BioAssay
For some assays here: Results with a measured potency or affinity are listed apart. The source made the active and inactive calls. Unless noted, no rule for the calls is given here.

Assays:
[1] = antimalarial activity against Dd2 strain (AID 2302;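 active = growth inhibition above 50% at the single 2 µM test dose, taken to imply half-maximal potency below 2 µM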;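 also: 0% = DMSO untreated growth and 100% = chloroquine plus artemisinin killed control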); conditions: P. falciparum Dd2 in RBCs, LDH growth readout, 72 h; at 2 µM; hits give high values
[2] = HepG2 cytotoxicity, primary screen, cytotoxicity control for P. falciparum antimalarial project, cell-based, ATP luminescence (AID 2303;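 active = inhibition above 50%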;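 also: 0% = DMSO wells and 100% = digitonin-killed cells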); conditions: HepG2 viability, 24-48 h, at 10 µM, hits give high values
[3] = biological target: L-lactate dehydrogenase (Plasmodium falciparum (isolate CDC / Honduras)) (UniProt Q27743); assay: PfLDH activity inhibition – cell lysate, 3D7 strain, counter-screen for P. falciparum growth inhibition project (AID 2304);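 also: 0% = vehicle and 100% = reference inhibitor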; conditions: P. falciparum 3D7 crude extract, LDH APAD/NBT absorbance; at 2 µM; hits give high values
Sequence of L-lactate dehydrogenase (Plasmodium falciparum (isolate CDC / Honduras)) (Q27743 whole entry, looked up): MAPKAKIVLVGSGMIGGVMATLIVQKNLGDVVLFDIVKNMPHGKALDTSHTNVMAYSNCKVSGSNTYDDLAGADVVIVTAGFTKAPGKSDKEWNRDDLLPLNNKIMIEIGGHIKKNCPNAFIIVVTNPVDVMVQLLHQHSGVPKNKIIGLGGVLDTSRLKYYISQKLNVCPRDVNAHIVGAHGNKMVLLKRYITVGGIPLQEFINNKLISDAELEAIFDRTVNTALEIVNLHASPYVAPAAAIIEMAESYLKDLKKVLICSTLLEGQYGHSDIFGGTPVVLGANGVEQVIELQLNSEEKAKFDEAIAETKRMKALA

[4] = inhibition of 3D7 malaria parasite growth – strain 3D7 (AID 2306);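 also: 0% = DMSO wells and 100% = chloroquine plus artemisinin control wells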; conditions: P. falciparum 3D7 erythrocytic growth, LDH absorbance, 72 h; at 2 µM; hits give high values
[5] = biological target: Calcium-dependent protein kinase 1 (Plasmodium falciparum (isolate 3D7)) (UniProt P62344); assay: PfCDPK1 kinase inhibitors, biochemical, TCAMS library (AID 1159585; cut-off not given, nearly all actives have IC50 up to about 0.98 µM;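 also: inhibitors leave more ATP so luminescence rises with inhibition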); conditions: recombinant PfCDPK1, Kinase-Glo ATP depletion luminescence
Sequence of Calcium-dependent protein kinase 1 (Plasmodium falciparum (isolate 3D7)) (P62344 whole entry, looked up): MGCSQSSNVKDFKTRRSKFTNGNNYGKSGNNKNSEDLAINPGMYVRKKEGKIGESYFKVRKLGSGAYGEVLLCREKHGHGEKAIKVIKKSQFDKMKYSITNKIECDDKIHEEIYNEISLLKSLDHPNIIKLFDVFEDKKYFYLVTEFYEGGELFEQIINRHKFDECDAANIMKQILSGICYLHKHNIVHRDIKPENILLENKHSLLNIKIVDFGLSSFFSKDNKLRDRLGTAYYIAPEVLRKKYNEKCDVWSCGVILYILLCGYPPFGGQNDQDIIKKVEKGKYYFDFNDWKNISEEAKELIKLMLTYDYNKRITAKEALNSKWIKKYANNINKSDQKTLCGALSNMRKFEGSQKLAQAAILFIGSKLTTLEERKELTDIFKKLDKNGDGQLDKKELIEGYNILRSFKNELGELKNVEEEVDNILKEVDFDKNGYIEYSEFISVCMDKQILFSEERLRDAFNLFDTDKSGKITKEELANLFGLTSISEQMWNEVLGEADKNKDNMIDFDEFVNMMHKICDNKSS

[6] = biological target: Plasmodium falciparum protein kinase 6 (PK6, PF3D7_1337100) (UniProt Q8IDW1); assay: PfPK6 kinase inhibitors, biochemical, TCAMS library (AID 1159586); conditions: recombinant PfPK6, Kinase-Glo ATP depletion luminescence
Sequence of Plasmodium falciparum protein kinase 6 (PK6, PF3D7_1337100) (Q8IDW1 1-305): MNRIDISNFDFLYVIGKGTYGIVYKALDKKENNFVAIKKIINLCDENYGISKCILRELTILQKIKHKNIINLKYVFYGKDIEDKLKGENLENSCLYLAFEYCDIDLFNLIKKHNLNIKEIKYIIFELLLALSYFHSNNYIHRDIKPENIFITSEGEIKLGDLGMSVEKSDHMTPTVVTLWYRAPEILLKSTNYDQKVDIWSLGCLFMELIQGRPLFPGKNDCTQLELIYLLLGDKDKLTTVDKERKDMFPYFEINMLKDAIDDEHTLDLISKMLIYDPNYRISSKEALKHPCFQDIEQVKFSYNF

[7] = biological target: Protein kinase 7 (PK7), Plasmodium falciparum 3D7 (PF3D7_0213400) (UniProt Q7YTF7); assay: inhibition of Plasmodium PK7 catalytic activity – biochemical, TCAMS antimalarial set, Kinase-Glo luminescence (AID 1159587); conditions: recombinant PfPK7, Kinase-Glo ATP depletion luminescence
Sequence of Protein kinase 7 (PK7), Plasmodium falciparum 3D7 (PF3D7_0213400) (Q7YTF7 1-343): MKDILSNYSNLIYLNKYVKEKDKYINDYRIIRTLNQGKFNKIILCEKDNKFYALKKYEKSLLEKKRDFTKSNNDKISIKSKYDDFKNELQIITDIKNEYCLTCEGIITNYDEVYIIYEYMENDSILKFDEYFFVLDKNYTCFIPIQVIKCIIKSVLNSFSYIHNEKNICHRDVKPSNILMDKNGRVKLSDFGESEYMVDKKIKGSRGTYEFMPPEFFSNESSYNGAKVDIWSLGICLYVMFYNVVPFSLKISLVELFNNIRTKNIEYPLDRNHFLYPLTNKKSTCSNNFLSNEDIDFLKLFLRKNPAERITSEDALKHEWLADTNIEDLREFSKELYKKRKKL

[8] = biological target: Calcium-dependent protein kinase 4 (Plasmodium falciparum (isolate 3D7)) (UniProt Q8IBS5); assay: PfCDPK4 kinase inhibitors, biochemical, TCAMS library (AID 1159588; cut-off not given, nearly all actives have IC50 up to about 0.91 µM); conditions: recombinant PfCDPK4, Kinase-Glo ATP depletion luminescence
Sequence of Calcium-dependent protein kinase 4 (Plasmodium falciparum (isolate 3D7)) (Q8IBS5 whole entry, looked up): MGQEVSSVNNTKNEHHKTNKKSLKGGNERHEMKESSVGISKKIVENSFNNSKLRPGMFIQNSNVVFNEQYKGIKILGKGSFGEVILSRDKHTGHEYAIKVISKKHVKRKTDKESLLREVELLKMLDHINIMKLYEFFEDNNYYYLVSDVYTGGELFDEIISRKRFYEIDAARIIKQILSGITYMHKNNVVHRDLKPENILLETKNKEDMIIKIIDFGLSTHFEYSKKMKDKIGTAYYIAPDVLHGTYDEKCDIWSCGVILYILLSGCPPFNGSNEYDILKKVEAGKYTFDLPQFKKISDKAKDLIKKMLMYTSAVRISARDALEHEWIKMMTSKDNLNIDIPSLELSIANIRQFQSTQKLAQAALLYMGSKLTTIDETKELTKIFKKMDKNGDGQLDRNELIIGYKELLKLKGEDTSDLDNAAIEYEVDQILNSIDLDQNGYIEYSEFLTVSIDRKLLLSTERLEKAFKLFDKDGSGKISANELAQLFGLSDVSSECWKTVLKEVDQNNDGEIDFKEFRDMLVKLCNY

CN(C)CCN(Cc1ccccc1)c1ccc([N+](=O)[O-])cc1C(F)(F)F
active: growth inhibition [1] 89% | growth inhibition [4] 96%
inactive: inhibition [2] 40% | inhibition [3] -8% | outcome [5] | outcome [6] | outcome [7] | outcome [8]

N[C@@H](CCNC1CCN(c2cccc(C(F)(F)F)c2)CC1)Cc1ccc(F)c(F)c1
active: growth inhibition [1] 69% | inhibition [2] 100% | growth inhibition [4] 101%
inactive: inhibition [3] -1% | outcome [5] | outcome [6] | outcome [7] | outcome [8]

O=C(Nc1cccc(-c2nc3ccccc3s2)c1)c1ccccc1[N+](=O)[O-]
inactive: growth inhibition [1] 9% | inhibition [2] 0% | inhibition [3] 0% | outcome [5] | outcome [6] | outcome [7] | outcome [8]
active: growth inhibition [4] 85%

C[C@@H]1CN(CCCn2c3ccccc3c3ccc(C(=O)CCCN(C)C)cc32)C[C@H](C)N1
active: growth inhibition [4] 100%
inactive: growth inhibition [1] 6% | inhibition [2] 26% | inhibition [3] 3% | outcome [5] | outcome [6] | outcome [7] | outcome [8]

COc1ccc(-c2ccc(NC(=O)c3ccc(Cl)cc3)cc2)cc1CN1CCN(C)CC1
active: growth inhibition [4] 86%
inactive: growth inhibition [1] 23% | inhibition [2] 36% | inhibition [3] 7% | outcome [5] | outcome [6] | outcome [7] | outcome [8]

Cc1cnc(Nc2cccnc2)nc1Nc1ccccc1C(=O)NC(C)C
inactive: growth inhibition [1] 26% | inhibition [2] 9% | inhibition [3] 0% | outcome [5] | outcome [6] | outcome [7] | outcome [8]
active: growth inhibition [4] 85%

O=C(/C=C/c1ccc(Cl)c(Cl)c1)NCCCCCN1CCCN(C(=O)Nc2cc(Cl)cc(Cl)c2)CC1
active: inhibition [2] 53% | growth inhibition [4] 96%
inactive: growth inhibition [1] 4% | inhibition [3] 6% | outcome [5] | outcome [6] | outcome [7] | outcome [8]

O=C(Nc1ccc2c(c1)CN(Cc1ccc(N3CCCC3)o1)CCC2)c1ccoc1
active: growth inhibition [1] 76% | growth inhibition [4] 89%
inactive: inhibition [2] 4% | inhibition [3] -3% | outcome [5] | outcome [6] | outcome [7] | outcome [8]

CN(C)Cc1ccc2nc(-c3cccc(Cc4cc(Cl)ccc4OCc4ccc(Cl)cc4F)n3)[nH]c2c1
active: growth inhibition [4] 93%
inactive: growth inhibition [1] 26% | inhibition [2] 43% | inhibition [3] 1% | outcome [5] | outcome [6] | outcome [7] | outcome [8]

Nc1cccc(CNCc2cccc(-c3ccc(-c4nc5ccccc5[nH]4)s3)c2)c1
inactive: inhibition [2] 8% | inhibition [3] -1% | outcome [5] | outcome [6] | outcome [7] | outcome [8]
active: growth inhibition [1] 90% | growth inhibition [4] 101%

CCOC(=O)c1cccc(NC(=O)Nc2cc(C)nc3ccccc23)c1
active: growth inhibition [1] 90% | growth inhibition [4] 100%
inactive: inhibition [2] 14% | inhibition [3] 0% | outcome [5] | outcome [6] | outcome [7] | outcome [8]

Nc1cc(C=Cc2ccc([N+](=O)[O-])o2)nc2ccccc12
active: growth inhibition [1] 81% | inhibition [2] 100% | growth inhibition [4] 93%
inactive: inhibition [3] 4% | outcome [5] | outcome [6] | outcome [7] | outcome [8]

CCNC(=O)Nc1cccc(-c2cccc(-c3nc4ccc(C(F)(F)F)cc4[nH]3)c2)c1
active: inhibition [2] 50% | growth inhibition [4] 91%
inactive: growth inhibition [1] 32% | inhibition [3] 2% | outcome [5] | outcome [6] | outcome [7] | outcome [8]

Cc1cc(C(=O)CN2C(=O)NC3(CCCc4ccccc43)C2=O)c(C)n1Cc1ccc(F)cc1 (stereo not given)
active: growth inhibition [1] 53% | growth inhibition [4] 92%
inactive: inhibition [2] 4% | inhibition [3] 2% | outcome [5] | outcome [6] | outcome [7] | outcome [8]

Oc1cccc(-c2nc3ccc(C4=N[C@@H]5CCCC[C@H]5N4)cc3[nH]2)c1
active: growth inhibition [1] 99% | growth inhibition [4] 94%
inactive: inhibition [2] 3% | inhibition [3] 2% | outcome [5] | outcome [6] | outcome [7] | outcome [8]

CNC(=O)c1ccccc1Nc1cc(Nc2cc(OC)ccn2)ncc1Cl
active: growth inhibition [1] 100% | inhibition [2] 69% | growth inhibition [4] 100%
inactive: inhibition [3] 5% | outcome [5] | outcome [6] | outcome [7] | outcome [8]

NC1=NC(c2ccccc2)(c2ccccc2)C(=O)N1CC=Cc1ccccc1
inactive: inhibition [2] 23% | inhibition [3] -3% | outcome [5] | outcome [6] | outcome [7] | outcome [8]
active: growth inhibition [1] 70% | growth inhibition [4] 98%

O=C(NCCc1ccccc1)N(Cc1ccccc1-c1ccc(CNCCc2ccccc2)cc1)C1CCN(Cc2ccccc2)CC1
inactive: inhibition [3] 5% | outcome [5] | outcome [6] | outcome [7] | outcome [8]
active: growth inhibition [1] 91% | inhibition [2] 99% | growth inhibition [4] 97%

COc1ccc(CN2CCC(Oc3cccc(NC(=O)c4ccc(C(F)(F)F)cc4)c3)CC2)cc1
inactive: growth inhibition [1] 20% | inhibition [2] 35% | inhibition [3] -6% | outcome [5] | outcome [6] | outcome [7] | outcome [8]
active: growth inhibition [4] 95%

O=c1c2ccccc2[nH]c2cc(Cl)ccc12
active: growth inhibition [1] 86% | growth inhibition [4] 95%
inactive: inhibition [2] 24% | inhibition [3] 1% | outcome [5] | outcome [6] | outcome [7] | outcome [8]

Cc1cccc2[nH]c(-c3ccc(-c4ccc(CNCc5cnn(-c6ccccc6)n5)cc4)cc3)nc12
active: growth inhibition [1] 99% | growth inhibition [4] 101%
inactive: inhibition [2] 35% | inhibition [3] -4% | outcome [5] | outcome [6] | outcome [7] | outcome [8]

CCNc1cc(-c2cccc(OC)c2)nc(Nc2ccc(F)cc2)n1
active: growth inhibition [4] 87%
inactive: growth inhibition [1] 23% | inhibition [2] 11% | inhibition [3] 3% | outcome [5] | outcome [6] | outcome [7] | outcome [8]

COc1ccc2nccc([C@@H](O)CN3CCC(NCCOc4cccc(C(F)(F)F)c4)CC3)c2c1
inactive: inhibition [2] 16% | inhibition [3] 3% | outcome [5] | outcome [6] | outcome [7] | outcome [8]
active: growth inhibition [1] 74% | growth inhibition [4] 102%

CCCC1N=C(N)N=C(N)N1c1ccccc1 (stereo not given)
inactive: growth inhibition [1] -3% | inhibition [2] -4% | inhibition [3] -6% | outcome [5] | outcome [6] | outcome [7] | outcome [8]
active: growth inhibition [4] 93%

CCOc1cc(C(=O)NCCN(CC)c2cccc(C)c2)ccc1-c1nc2ccc(Cl)cc2[nH]1
inactive: inhibition [2] -1% | inhibition [3] 0% | outcome [5] | outcome [6] | outcome [7] | outcome [8]
active: growth inhibition [1] 80% | growth inhibition [4] 102%

CCCC(=O)Nc1ccc(OCCCN(Cc2ccccc2C(F)(F)F)c2ccc(C#N)c(C(F)(F)F)c2)cc1
inactive: inhibition [2] -5% | inhibition [3] 2% | outcome [5] | outcome [6] | outcome [7] | outcome [8]
active: growth inhibition [1] 79% | growth inhibition [4] 89%

CCNC(=O)Nc1cccc(-c2ccc(-c3nc4c(C)cccc4[nH]3)s2)c1
active: growth inhibition [4] 96%
inactive: growth inhibition [1] 20% | inhibition [2] 32% | inhibition [3] -4% | outcome [5] | outcome [6] | outcome [7] | outcome [8]

CC(=O)Nc1ccc(CN(Cc2ccc(F)cc2)Cc2cccc(Oc3ccccc3)c2)cc1
inactive: inhibition [2] -8% | inhibition [3] 6% | outcome [5] | outcome [6] | outcome [7] | outcome [8]
active: growth inhibition [1] 82% | growth inhibition [4] 88%

CNC(=O)c1cc(Nc2nnc(-c3ccc(C)c(S(=O)(=O)NC4CCCCC4)c3)c3ccccc23)ccc1OC
inactive: inhibition [2] -10% | inhibition [3] 5% | outcome [5] | outcome [6] | outcome [7] | outcome [8]
active: growth inhibition [1] 61% | growth inhibition [4] 87%

COc1cccc(Nc2nc(C)cc(NCc3ccc(-n4ccnc4)cc3)n2)c1
inactive: inhibition [2] -13% | inhibition [3] -5% | outcome [5] | outcome [6] | outcome [7] | outcome [8]
active: growth inhibition [1] 99% | growth inhibition [4] 101%

c1ccc(N2CCN(c3cc(-c4cccnc4)nc(-c4ccncc4)n3)CC2)nc1
active: growth inhibition [4] 99%
inactive: growth inhibition [1] 22% | inhibition [2] 22% | inhibition [3] -2% | outcome [5] | outcome [6] | outcome [7] | outcome [8]

COc1ccc2ccccc2c1C=NNc1cc(C)nc2cc(C(F)(F)F)ccc12
active: growth inhibition [4] 92%
inactive: growth inhibition [1] 4% | inhibition [2] 1% | inhibition [3] 0% | outcome [5] | outcome [6] | outcome [7] | outcome [8]

CC1(C)[C@H]2C=C(CN3CCC(NC(=O)Nc4ccc(Cl)c(Cl)c4)CC3)[C@@H]1CC2
inactive: growth inhibition [1] 33% | inhibition [2] 28% | inhibition [3] 2% | outcome [5] | outcome [6] | outcome [7] | outcome [8]
active: growth inhibition [4] 101%

COc1cc2sc(=NC(=O)c3cccc([N+](=O)[O-])c3)n(C)c2cc1OC
inactive: inhibition [2] 5% | inhibition [3] -3% | outcome [5] | outcome [6] | outcome [7] | outcome [8]
active: growth inhibition [1] 79% | growth inhibition [4] 92%

Cn1nccc1C(=O)NCCNCc1cccc(-c2cccc(-c3nc4ccc(C(F)(F)F)cc4[nH]3)c2)c1
inactive: inhibition [2] 39% | inhibition [3] -7% | outcome [5] | outcome [6] | outcome [7] | outcome [8]
active: growth inhibition [1] 99% | growth inhibition [4] 102%

O=C(Cn1c(SCc2cccc(F)c2F)cc(=O)c2ccccc21)N(CCN1CCCCC1)Cc1ccc(-c2ccc(C(F)(F)F)cc2)cc1
inactive: inhibition [2] 41% | inhibition [3] -1% | outcome [5] | outcome [6] | outcome [7] | outcome [8]
active: growth inhibition [1] 82% | growth inhibition [4] 99%

CCN(CCCN1CCCCC1)c1cc(C)nc(Nc2cccc3c2CCCC3)n1
inactive: growth inhibition [1] 46% | inhibition [3] -3% | outcome [5] | outcome [6] | outcome [7] | outcome [8]
active: inhibition [2] 60% | growth inhibition [4] 92%

CC1(C)N=C(N)NC(NOCC=Cc2ccccc2)=N1
active: growth inhibition [4] 98%
inactive: growth inhibition [1] 2% | inhibition [2] 35% | inhibition [3] -2% | outcome [5] | outcome [6] | outcome [7] | outcome [8]

CC(Sc1nc2sccc2c(=O)n1C)C(=O)Nc1ccc2c(c1)OCO2 (stereo not given)
active: growth inhibition [1] 100% | growth inhibition [4] 100%
inactive: inhibition [2] 5% | inhibition [3] 4% | outcome [5] | outcome [6] | outcome [7] | outcome [8]

O=c1cc(NCCCNCc2ccc(C(F)(F)F)cc2F)[nH]c2ccccc12
active: growth inhibition [4] 93%
inactive: growth inhibition [1] 48% | inhibition [2] 1% | inhibition [3] 8% | outcome [5] | outcome [6] | outcome [7] | outcome [8]
